Sampled rows, rich in hits. Any-hit rate of the full collection: about 15%.
VP16 counter: Gal4-VP16 reporter inhibition counter-screen; AID 2546; Potency, µM (highest dose often 53.6 µM), inactives show at the highest dose activity, negative = inhibition, actives largely listed as inhibitors; Drosophila S2 Gal4-VP16 UAS-luciferase, luminescence, 20 h; hit rate 3.5% among 310,000;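 note: Gal4-VP16 expression switched on by copper sulfate through the metallothionein promoter; nearly all actives have a fitted effect of over 50% in size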
ALOX12 inh: blocks human arachidonate 12S-lipoxygenase; hit rate 1.1% among 580,000; Potency, µM (series often up to 108 µM), for inactives: at the top dose activity change, negative = inhibition, most hits filed as inhibitors; purified 12hLO, xylenol orange hydroperoxide absorbance
Target sequence (P18054 whole entry, looked up): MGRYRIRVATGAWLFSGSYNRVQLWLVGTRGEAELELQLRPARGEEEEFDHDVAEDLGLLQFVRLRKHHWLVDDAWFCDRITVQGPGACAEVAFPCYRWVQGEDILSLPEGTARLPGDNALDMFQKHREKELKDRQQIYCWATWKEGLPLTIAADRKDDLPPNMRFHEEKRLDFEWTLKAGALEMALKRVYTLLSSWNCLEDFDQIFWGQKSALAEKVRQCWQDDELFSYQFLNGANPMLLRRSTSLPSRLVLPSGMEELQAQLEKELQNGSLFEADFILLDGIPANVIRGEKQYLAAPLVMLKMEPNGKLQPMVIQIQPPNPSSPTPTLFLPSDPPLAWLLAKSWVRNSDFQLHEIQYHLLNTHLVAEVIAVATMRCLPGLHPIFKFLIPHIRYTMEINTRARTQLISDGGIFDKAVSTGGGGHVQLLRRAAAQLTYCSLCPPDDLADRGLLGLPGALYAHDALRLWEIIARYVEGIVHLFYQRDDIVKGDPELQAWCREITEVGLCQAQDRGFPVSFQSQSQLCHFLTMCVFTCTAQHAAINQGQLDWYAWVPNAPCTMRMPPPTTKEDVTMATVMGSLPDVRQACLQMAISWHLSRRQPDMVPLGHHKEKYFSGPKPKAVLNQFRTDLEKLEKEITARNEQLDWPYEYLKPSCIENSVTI
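Purified human 12hLO at 150 nM in 25 mM Hepes, 0.01% Triton X-100, pH 7.0, preincubated 15 min at room temperature with compound. Reaction started with 40 uM arachidonic acid, 30 min at room temperature. Hydroperoxide measured by Fe-xylenol orange, 573/405 nm absorbance ratio.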
ELG1 repair inh: ELG1-dependent DNA repair inhibition. Potency, µM (top dose mostly 46.1 µM), for inactives: at the highest dose activity change, negative = inhibition, hits mostly inhibitors. AID 504467. hit rate 2.3% among 330,000. HEK293T ELG1-luciferase reporter, luminescence, 16 h; DNA damage induced by 5-fluorouridine; note: nearly all actives have a fitted effect of over 55% in size
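5-Fluorouridine DNA damage + compound/DMSO, 2,000 cells/well, 16 h, 37 °C/5% CO2. ONE-Glo, 30 min RT, luminescence. Readout = decrease in reporter signal.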
RORgamma inh: ROR gamma (mouse) transcription inhibition; Drosophila S2 Gal4-RORgamma UAS-luciferase reporter, 20 h; Potency, µM (doses to about 53.6 µM), for the others: top-dose activity change, negative = inhibition, hits mostly inhibitors; P51450; hit rate 5.4% among 310,000; note: nearly all actives have a fitted effect of over 60% in size
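Read-out: Photinus luciferase luminescence; inhibitors lower reporter signal. Insect Schneider cells with Gal4-ROR gamma fusion under metallothionein promoter, UAS reporter; 700 uM final copper sulfate induction, 20 hr, ambient temperature.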
TDP1 cell CPT: DT40-hTDP1 cell growth loss with CPT. AID 686979. chicken DT40 Tdp1-/-;hTDP1 cells + 20 nM CPT, ATP luminescence, 48 h. Potency, µM (titrated, usually from 46.2 µM), for the others: top-dose activity change, negative = growth inhibition, hits mostly inhibitors. hit rate 12% among 420,000; note: nearly all actives have a fitted effect of over 55% in size
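Chicken DT40 Tdp1-/- cells complemented with human TDP1, 400 cells/well, exposed to compounds plus 20 nM camptothecin for at least 48 h at 37 C; viability read as ATP content by CellTiter-Glo luminescence.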
TDP1 cell noCPT: qHTS for Inhibitors of human tyrosyl-DNA phosphodiesterase 1 (TDP1): qHTS in cells in absence of CPT; DT40 Tdp1-/- hTDP1 cells, no CPT, ATP luminescence, 48 h; Potency, µM (highest dose often 46.2 µM), without a hit: at the top dose activity change, negative = growth inhibition, most hits filed as inhibitors; hit rate 15% among 420,000; AID 686978, 2013; note: nearly all actives have a fitted effect of over 55% in size
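Luminescent ATP content (CellTiter-Glo) served as the growth readout. Knockout chicken DT40 cells expressing human TDP1 were exposed to compounds without camptothecin for a minimum 48 hr at 37 °C.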
Active calls of the source: *; ? = inconclusive; nt = no result given; ! = not confirmed by another sample; [ ] = dose if it differs, or a comment. Calls come from the whole dose curve; as a rule, active = well fitted curve in the direction sought with a large enough effect; inconclusive = small, poorly fitted or top-dose-only effect, or another doubt; inactive = no such curve, though single readings can be large; an effect the other way counts as inactive or inconclusive. % is set by controls: 0 for no effect and ±100 for the full control effect; potency is the fitted concentration of half-maximal effect.

SMILES	VP16 counter	ALOX12 inh	ELG1 repair inh	RORgamma inh	TDP1 cell CPT	TDP1 cell noCPT
O=C(c1ccc(Cl)c([N+](=O)[O-])c1)N(Cc1ccc(Cl)cc1)C1CCS(=O)(=O)C1 (centres undefined)	1%	-19%	18%	35%	?	23µM*
CCNC(=S)NNC(=O)C1CCCCC1	?	-17%	-14%	13µM*	5%	-2%
COC(=O)Cn1c(=NC(=O)c2nc3ccccc3s2)sc2cc(S(N)(=O)=O)ccc21	?	-12%	-20%	?	?	?
CNc1ccc(C=C2C=CC=C2)cc1	nt	nt	nt	nt	11µM*	?
N=c1n(Cc2ccccc2)c2ccccc2n1CC(O)c1ccccc1 (centres undefined)	-9%	-20%	?	1%	10µM*	21µM*
COc1ccc(C(=O)N2CCCCCC2c2nc(-c3cccnc3)no2)cc1 (centres undefined)	nt	19%	nt	nt	nt	nt
O=C(CNC(=O)c1ccccc1F)OCc1nc2ccccc2s1	-16%	45%	?	-7%	-18%	-11%
Cc1ccc(-n2nc(-c3c(C)nc4scc(CC(=O)N5CCOCC5)n4c3=O)cc2C)cc1	nt	5%	nt	nt	nt	nt
CCc1nc2c(OCc3ccccc3C)cccn2c1N(C)C(=O)c1ccc(C)cc1	nt	-4%	nt	nt	18µM*	16µM*
Cc1[nH]n(-c2ccccc2)c(=O)c1N=O	-4%	?	0%	7%	-5%	?
Cc1cc(S(=O)(=O)Nc2nc(CN3CCOCC3)nc3sc4c(c23)CCC4)cc(C)c1C	nt	-28%	17%	nt	-10%	-7%
COc1cc2c(cc1OC)CN(Cc1ccc(OC)c(C)c1OC)CC2	12%	?	-1%	2%	29µM*	21µM*
CCN(C(=O)CSc1nnc(Cn2nnc3ccccc32)o1)c1nc(-c2ccccc2)cs1	3%	0%	18µM*	30%	23µM*	?
c1ccc(-c2cnc(Nc3ccc4c(c3)OCCO4)c3c2CCO3)cc1	nt	4%[176 µM]	nt	nt	nt	nt
CNc1sc(C(=O)c2ccccc2F)c(N)c1-c1nc2ccccc2s1	13µM*	?	?	7.9µM*	?	?
O=C(CCCc1c[nH]c2ccccc12)NCc1ccc2c(c1)OCO2	-1%	?	-2%	35%	-5%	?
CC1CCC(NC(=O)c2cc(Sc3ccc(F)cc3)nc3ccccc23)CC1 (centres undefined)	nt	-19%	nt	nt	nt	nt
Nc1nccnc1C(=O)NCc1cccc(Cl)c1	nt	-16%	nt	nt	nt	nt
Cc1ccc(C2=Nc3ccccc3SC(c3cccc([N+](=O)[O-])c3)C2)cc1 (centres undefined)	13µM*	-26%	?	5.6µM*	?	16µM*
Cc1ccc(/C=C(/C#N)S(C)(=O)=O)cc1	nt	-5%	nt	nt	nt	nt
CCC(C)(C)C1CCC2(CC1)NC(=O)N(CC(=O)Nc1nc(-c3ccc(C)cc3)cs1)C2=O (centres undefined)	3%	0%	?	10%	?	7.3µM*
COC(=O)[C@@]12C[C@@H](CC(=O)N3CCCC3)C(=O)N(Cc3ccc4c(c3)OCO4)C1=CCC(C)(C)C2	nt	-3%	nt	nt	?	?
Cc1ccc(NS(=O)(=O)N(C)C)cc1	4%	311%	-3%	-17%	5%	-27%
O=C(Nc1nc(COc2ccccc2)cs1)C12CC3CC(CC(C3)C1)C2	?	28µM*	?	?	22µM*	?
COc1ccc(-c2cc(C(=O)NCc3ccco3)c3ccccc3n2)c(OC)c1	-3%	?	-30%	6%	?	?
SMILES	VP16 counter	ALOX12 inh	ELG1 repair inh	RORgamma inh	TDP1 cell CPT	TDP1 cell noCPT
COc1c(OC(C)=O)ccc(/C=C/c2ccc3ccccc3n2)c1[N+](=O)[O-]	?	-17%	?	?	?	?
CC1(C)Cc2c(sc3[nH]c(=S)n(Cc4ccco4)c(=O)c23)CO1	1.4µM*	?	0%	1µM*	21µM*	?
O=C1c2ccccc2C(=O)C12OC2c1cccc2ccccc12 (centres undefined)	14µM*	?	4%	?	?	?
CCC(C)[C@@H](NC(=O)OC(C)(C)C)c1nnc(S(=O)(=O)Cc2cccc(C)c2)o1 (some centres undefined)	5µM*	14%	?	3.2µM*	2.1µM*	4.6µM*
Cc1cccc(-c2noc(-c3cc4ccccc4oc3=O)n2)c1	?	0%	?	0.89µM*	-8%	-12%
CC(C)(C)CCNC(=O)c1cc(C2CC2)nc2ccccc12	nt	-10%	nt	nt	nt	nt
CCN(c1ccccc1)S(=O)(=O)c1ccc(Cl)c(C(=O)NCCc2ccc(OC)cc2)c1	-2%	-2%	-18%	?	18µM*	?
COc1cc(CC(=O)Oc2ccc3c(c2)OCO3)cc(OC)c1OC	nt	0%	-9%	6%[0.365 µM]	?	?
CCN(CC)c1nc2ccccc2nc1C(=O)Nc1ccccc1Cl	nt	3%	nt	nt	nt	nt
CN(C)C[C@@H]1CN(c2ncccn2)C[C@H]1NC(=O)c1nn(C)c2ccccc12	nt	56%	nt	nt	nt	nt
CCOC(=O)c1c(NC(=O)/C=C/C(=O)O)sc(C)c1-c1ccc(C)c(C)c1	6%	-28%	-9%	10µM*	?	?
S=C(NCc1ccc(Cl)cc1)NC1CCN(Cc2ccccc2)CC1	?	?	18µM*	?	18µM*	16µM*
O=C(O)COc1ccccc1/C=N/NC(=O)CSc1nnc(SCc2ccc(Cl)cc2)s1	-8%	-25%	3%	-4%	-23%	-14%
COc1ccccc1NC(=O)N(CCN1CCCC1)Cc1cc2cc(C)ccc2[nH]c1=O	nt	-16%	nt	nt	?	?
C=CCc1ccccc1OCCOc1ccccc1/C=C(/C#N)C(N)=O	nt	-16%	nt	nt	nt	nt
c1csc(-c2cn3ccc4ccccc4c3n2)c1	?	-12%	16µM*	0%	-14%	-19%
CCOc1ccc(CNC(=O)C2CCCCN2S(=O)(=O)c2ccc(F)cc2)cc1OC (centres undefined)	nt	-21%	nt	nt	-26%	?
COc1cccc(OCc2cc(C(=O)N3CCN(C)C(c4ccccc4)C3)no2)c1 (centres undefined)	14%	nt	?	33%	26µM*	?
C/C(=N\NC(=O)c1c(-c2ccccc2Cl)noc1C)c1cccc(NC(=O)C(C)C)c1	0%	-7%	?	11%	?	23µM*
S=C1Nc2ccccc2Sc2ccc(Cl)cc21	2.8µM*	-28%	5%	1.8µM*	?	?
O=C(Nc1ccc2nc(SCc3cccc4ccccc34)sc2c1)c1ccc(Cl)cc1	nt	28µM*	nt	nt	nt	nt
CC(C)NC(=O)C(NC(=O)c1ccc2c(c1)OCO2)C1CCN(C(=O)c2ccc(F)cc2)CC1 (centres undefined)	nt	14%	nt	nt	nt	nt
COc1ccccc1NC(=O)Cc1nn(C)c(=O)c2ccccc12	nt	?	-26%	6%[0.365 µM]	16µM*	8.2µM*
